Reference: PubChem BioAssay AID1159580 (chemical genetic matrix, 2015)
Out of some 5,500 compounds screened, about 2,000 (36%) were called active. Inconclusive results (about 18%) are left out. Cut-off read from the data, not from the text of the source: active = normalized growth mostly below about 0.91 (no sharp cut-off); inconclusive = no clear call, values can overlap the other calls; inactive = mostly above about 0.92. The list shows a part of the results.

Assay: chemical genetic growth profiling, strain panel (AID 1159580);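 note: tested at 20 µM; growth read once vehicle control cultures reached saturation at 30 °C; 1 = growth at the plate median or of vehicle wells; lower values mean less growth of the strain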
Settings: S. cerevisiae deletion strains, growth OD

Measured: normalized growth

CCN1CN=C(SCc2ccc(Br)cc2)NC1
inactive: locus YAL013W, strain DEP1, hits give low values 1.01 | locus YBR229C, strain ROT2, hits give low values 1.01 | locus YCL061C, strain MRC1, hits give low values 1.02 | locus YDL101C, strain DUN1, hits give low values 0.998 | locus YDL134C, strain PPH21, hits give low values 1.01 | locus YDR150W, strain NUM1, hits give low values 0.995 | locus YEL061C, strain CIN8, hits give low values 1.01 | locus YGR078C, strain PAC10, hits give low values 0.998 | locus YHR030C, strain SLT2, hits give low values 0.902 | locus YHR087W, strain rtc3, hits give low values 0.999 | locus YJL187C, strain SWE1, hits give low values 1.01 | locus YJR043C, strain POL32, hits give low values 0.988 | locus YJR075W, strain HOC1, hits give low values 0.98 | locus YKL190W, strain CNB1, hits give low values 1.02 | locus YLR039C, strain RIC1, hits give low values 0.982 | locus YLR058C, strain SHM2 (second series), hits give low values 1.02 | locus YLR085C, strain ARP6, hits give low values 1.02 | locus YLR262C, strain YPT6, hits give low values 0.953 | locus YML094W, strain GIM5, hits give low values 0.996 | locus YMR219W, strain ESC1, hits give low values 0.999 | locus YMR263W, strain SAP30, hits give low values 1.01 | locus YMR307W, strain GAS1, hits give low values 1.17 | locus YNL153C, strain GIM3, hits give low values 0.986 | locus YNL298W, strain CLA4 (second series), hits give low values 0.984 | locus YNL322C, strain KRE1, hits give low values 1.01 | locus YNR030W, strain Alg12, hits give low values 0.999 | locus YPL055C, strain LGE1, hits give low values 1.06 | locus YPL241C, strain CIN2, hits give low values 0.995 | locus YPR135W, strain CTF4, hits give low values 0.98
